# Measured values taken from the supplement of paper PMC6658780.
# Where a name gives a salt, the structure may show the parent alone. ± gives the standard deviation of the averaged measurements.
# Test system: Escherichia coli ATCC BAA-2469
# Assay: percent growth inhibition of drug alone vs DMSO control; higher = more growth inhibition
# Conditions: antibiotic (0.125x MIC): none (0.1% DMSO); 7 µM
# Procedure: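 Prestwick drugs tested at 20 uM and 7 uM with an antibiotic at 0.125x MIC (16 mg/L when MIC >128 mg/L) against E. coli ATCC BAA-2469 (NDM-1) in CAMHB, 384-well plates, duplicate runs. Percent growth inhibition was computed from OD600 (24 h minus 0 h) relative to DMSO wells. Drug + DMSO-only wells are also given. […]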
row,SMILES,percent growth inhibition of drug alone
1,O=C(Nc1ccc([N+](=O)[O-])cc1Cl)c1cc(Cl)ccc1O [Niclosamide],2.78 ± 1.6%
2,O=C(O)CN(CCN(CC(=O)O)CC(=O)O)CCN(CC(=O)O)CC(=O)O [Pentetic acid],0.0597 ± 2.1%
3,CC[C@H]1OC(=O)[C@H](C)[C@@H](O[C@H]2C[C@@](C)(OC)[C@@H](O)[C@H](C)O2)[C@H](C)[C@@H](O[C@@H]2O[C@H](C)C[C@H](N(C)C)[C@H]2O)[C@](C)(O)C[C@@H](C)CN(C)[C@H](C)[C@@H](O)[C@]1(C)O [Azithromycin],22.2 ± 12%
4,OCCN1CCN(CCCN2c3ccccc3Sc3ccc(C(F)(F)F)cc32)CC1 [Fluphenazine dihydrochloride],1.91 ± 1.5%
5,O=C1c2c(O)ccc(O)c2C(=O)c2c(NCCNCCO)ccc(NCCNCCO)c21 [Mitoxantrone dihydrochloride],7.78 ± 5.1%
6,CC1=C(/C=C/C(C)=C/C=C/C(C)=C\C(=O)O)C(C)(C)CCC1 [Isotretinoin],1.08 ± 2.4%
7,CCCOc1ccc2[nH]c(NC(=O)OC)nc2c1 [Oxibendazol],0.775 ± 0.31%
8,CCCCCCCCCCCCCCCC[N+](C)(C)CCN(Cc1ccc(OC)cc1)c1ncccn1 [Thonzonium bromide],3.7 ± 4.2%
9,CC(=O)c1ccc2c(c1)N(CCCN1CCC(CCO)CC1)c1ccccc1S2 [Piperacetazine],0.548 ± 3.2%
10,Nc1ccn([C@@H]2O[C@H](CO)[C@@H](O)C2(F)F)c(=O)n1 [Gemcitabine],15.3 ± 12%
11,Cc1c(N(C)C)c(=O)n(-c2ccccc2)n1C [Amidopyrine],0.00227 ± 1.1%
12,N=C(NCCCCCCNC(=N)NC(=N)Nc1ccc(Cl)cc1)NC(=N)Nc1ccc(Cl)cc1 [Chlorhexidine],103 ± 2.7%
13,CCCCC(CC)CNC(=N)NC(=N)NCCCCCCNC(=N)NC(=N)NCC(CC)CCCC (stereo not given) [Alexidine dihydrochloride],102 ± 2%
14,OC(CCN1CCCC1)(c1ccccc1)C1CCCCC1 (stereo not given) [Procyclidine hydrochloride],3.3 ± 1.6%
15,COc1ccccc1OCC(O)CO (stereo not given) [Guaifenesin],-0.628 ± 1.6%
16,Cc1cccc(C)c1NC(=O)C1CCCCN1C (stereo not given) [Mepivacaine hydrochloride],-0.605 ± 0.25%
17,CS(=O)(=O)c1ccc([C@@H](O)[C@@H](CF)NC(=O)C(Cl)Cl)cc1 [Florfenicol],21.5 ± 9.2%
18,Cc1cc(/C=C/c2ccc3cc(N(C)C)ccc3[n+]2C)c(C)n1-c1ccccc1 [Pyrvinium pamoate],11.8 ± 12%
19,COc1cc(NS(=O)(=O)c2ccc(N)cc2)nc(OC)n1 [Sulfadimethoxine],-0.418 ± 1.2%
20,Cc1cc(N)c2ccccc2[n+]1CCCCCCCCCC[n+]1c(C)cc(N)c2ccccc21 [Dequalinium dichloride],2.01 ± 0.53%
21,CCC[C@@H]1C[C@@H](C(=O)N[C@@H]([C@H]2O[C@H](SC)[C@H](O)[C@@H](O)[C@H]2O)[C@H](C)Cl)N(C)C1 [Clindamycin hydrochloride],12.8 ± 13%
22,C[C@H]1[C@H](NC(=O)/C(=N\OC(C)(C)C(=O)O)c2csc(N)n2)C(=O)N1S(=O)(=O)O [Aztreonam],13.2 ± 14%

# Same assay, conditions: antibiotic (0.125x MIC): none (0.1% DMSO); 20 µM
row,SMILES,percent growth inhibition of drug alone
1,O=C(Nc1ccc([N+](=O)[O-])cc1Cl)c1cc(Cl)ccc1O [Niclosamide],14.5 ± 19%
2,O=C(O)CN(CCN(CC(=O)O)CC(=O)O)CCN(CC(=O)O)CC(=O)O [Pentetic acid],0.251 ± 0.41%
3,OCCN1CCN(CCCN2c3ccccc3Sc3ccc(C(F)(F)F)cc32)CC1 [Fluphenazine dihydrochloride],3.64 ± 1.5%
4,CC1=C(/C=C/C(C)=C/C=C/C(C)=C\C(=O)O)C(C)(C)CCC1 [Isotretinoin],3.78 ± 1.7%
5,CCCOc1ccc2[nH]c(NC(=O)OC)nc2c1 [Oxibendazol],2.44 ± 0.18%
6,CC(=O)c1ccc2c(c1)N(CCCN1CCC(CCO)CC1)c1ccccc1S2 [Piperacetazine],0.302 ± 2.2%
7,Nc1ccn([C@@H]2O[C@H](CO)[C@@H](O)C2(F)F)c(=O)n1 [Gemcitabine],28.3 ± 14%
8,Cc1c(N(C)C)c(=O)n(-c2ccccc2)n1C [Amidopyrine],-1.02 ± 2.5%
9,N=C(NCCCCCCNC(=N)NC(=N)Nc1ccc(Cl)cc1)NC(=N)Nc1ccc(Cl)cc1 [Chlorhexidine],106 ± 2.6%
10,CCCCC(CC)CNC(=N)NC(=N)NCCCCCCNC(=N)NC(=N)NCC(CC)CCCC (stereo not given) [Alexidine dihydrochloride],112 ± 12%
11,OC(CCN1CCCC1)(c1ccccc1)C1CCCCC1 (stereo not given) [Procyclidine hydrochloride],-0.85 ± 5%
12,COc1ccccc1OCC(O)CO (stereo not given) [Guaifenesin],-0.463 ± 1.9%
13,Cc1cccc(C)c1NC(=O)C1CCCCN1C (stereo not given) [Mepivacaine hydrochloride],-0.545 ± 1.2%
14,Cc1cc(/C=C/c2ccc3cc(N(C)C)ccc3[n+]2C)c(C)n1-c1ccccc1 [Pyrvinium pamoate],13.6 ± 3.2%
15,O=C1OCCN1/N=C/c1ccc([N+](=O)[O-])o1 [Furazolidone],115 ± 13%
16,COc1cc(NS(=O)(=O)c2ccc(N)cc2)nc(OC)n1 [Sulfadimethoxine],-0.552 ± 0.63%
17,Cc1cc(N)c2ccccc2[n+]1CCCCCCCCCC[n+]1c(C)cc(N)c2ccccc21 [Dequalinium dichloride],12.5 ± 11%
18,CCC[C@@H]1C[C@@H](C(=O)N[C@@H]([C@H]2O[C@H](SC)[C@H](O)[C@@H](O)[C@H]2O)[C@H](C)Cl)N(C)C1 [Clindamycin hydrochloride],35.5 ± 16%
